# Results: the supplement of paper PMC8728848
# The full list was thinned out, with the strongest signals kept by preference.
# B1: E-Selectin (Homo sapiens), P16581 (protein)
# chain: MIASQFLSALTLVLLIKESGAWSYNTSTEAMTYDEASAYCQQRYTHLVAIQNKEEIEYLNSILSYSPSYYWIGIRKVNNVWVWVGTQKPLTEEAKNWAPGEPNNRQKDEDCVEIYIKREKDVGMWNDERCSKKKLALCYTAACTNTSCSGHGECVETINNYTCKCDPGFSGLKCEQIVNCTALESPEHGSLVCSHPLGNFSYNSSCSISCDRGYLPSSMETMQCMSSGEWSAPIPACNVVECDAVTNPANGFVECFQNPGSFPWNTTCTFDCEEGFELMGAQSLQCTSSGNWDNEKPTCKAVTCRAVRQPQNGSVRCSHSPAGEFTFKSSCNFTCEEGFMLQGPAQVECTTQGQWTQQIPVCEAFQCTALSNPERGYMNCLPSASGSFRYGSSCEFSCEQGFVLKGSKRLQCGPTGEWDNEKPTCEAVRCDAVHQPPKGLVRCAHSPIGEFTYKSSCAFSCEEGFELHGSTQLECTSQGQWTEEVPSCQVVKCSSLAVPGKINMSCSGEPVFGTVCKFACPEGWTLNGSAARTCGATGHWSGLLPTCEAPTESNIPLVAGLSAAGLSLLTLAPFLLWLRKCLRKAKKFVPASSCQSLESDGSYQKPSYIL
# Experiments:
# Test in all cases: glycan array binding signal (z-score within array); higher = stronger binding
# Conditions in all cases: glycan notation: IUPAC condensed, linker removed
# [1] = target: Fuc(a1-2)Gal(b1-4)[Fuc(a1-3)]GlcNAc(b1-3)Gal(b1-4)[Fuc(a1-3)]GlcNAc
# How it was run: (§1)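 The Consortium for Functional Glycomics database supplied 3228 glycan arrays, of which those lacking an available protein sequence were dropped. The binding signal, a within-array Z-score, was averaged across arrays of the same protein sequence and across linkers. Negative scores can be read as non-binding.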
# [2] = target: Fuc(a1-2)[Gal(a1-3)]Gal(b1-4)Glc
# How it was run: as §1
# Fuc(a1-4)GlcNAc = target: Fuc(a1-4)GlcNAc
# How it was run: as §1
# [3] = target: Gal(a1-3)[Gal(a1-4)]Gal(b1-4)GlcNAc
# How it was run: as §1
# [4] = target: Gal(b1-3)GlcNAc(b1-3)Gal(b1-4)GlcNAc
# How it was run: as §1
# Gal(b1-4)Glc = target: Gal(b1-4)Glc
# How it was run: as §1
# [5] = target: Gal(b1-4)GlcNAc(b1-2)Man(a1-3)[Gal(b1-4)GlcNAc(b1-2)Man(a1-6)]Man(b1-4)GlcNAc(b1-4)GlcNAc
# How it was run: as §1
# [6] = target: Gal(b1-4)GlcNAc(b1-3)Gal(b1-4)Glc
# How it was run: as §1
# [7] = target: Gal(b1-4)GlcNAc(b1-3)[GlcNAc(b1-6)]Gal(b1-4)GlcNAc
# How it was run: as §1
# [8] = target: Gal3S(b1-3)[Fuc(a1-4)]GlcNAc
# How it was run: as §1
# Gal3S(b1-4)Glc = target: Gal3S(b1-4)Glc
# How it was run: as §1
# Gal4S6S(b1-4)GlcNAc = target: Gal4S6S(b1-4)GlcNAc
# How it was run: as §1
# Gal6S(b1-4)Glc = target: Gal6S(b1-4)Glc
# How it was run: as §1
# Glc(b1-6)Glc = target: Glc(b1-6)Glc
# How it was run: as §1
# [9] = target: GlcNAc(b1-2)Gal(b1-3)GalNAc
# How it was run: as §1
# GlcNAc(b1-3)Gal = target: GlcNAc(b1-3)Gal
# How it was run: as §1
# GlcNAc(b1-3)GalNAc = target: GlcNAc(b1-3)GalNAc
# How it was run: as §1
# [10] = target: GlcNAc(b1-3)[GlcNAc(b1-4)][GlcNAc(b1-6)]GlcNAc
# How it was run: as §1
# [11] = target: GlcNAc(b1-3)[GlcNAc(b1-6)]GlcNAc(b1-4)GlcNAc
# How it was run: as §1
# [12] = target: Man(a1-3)[Man(a1-6)]Man(a1-6)[Man(a1-3)]Man
# How it was run: as §1
# [13] = target: Neu5Ac(a2-3)Gal(b1-3)GalNAc(b1-3)Gal(a1-4)Gal(b1-4)Glc
# How it was run: as §1
# [14] = target: Neu5Ac(a2-3)Gal(b1-3)[Fuc(a1-4)]GlcNAc
# How it was run: as §1
# [15] = target: Neu5Ac(a2-3)Gal(b1-3)[Fuc(a1-4)]GlcNAc(b1-3)Gal(b1-4)[Fuc(a1-3)]GlcNAc
# How it was run: as §1
# [16] = target: Neu5Ac(a2-3)Gal(b1-4)GlcNAc(b1-2)Man(a1-3)[Neu5Ac(a2-3)Gal(b1-4)GlcNAc(b1-2)Man(a1-6)]Man(b1-4)GlcNAc(b1-4)GlcNAc
# How it was run: as §1
# [17] = target: Neu5Ac(a2-3)Gal(b1-4)[Fuc(a1-3)]GlcNAc(b1-3)Gal
# How it was run: as §1
# [18] = target: Neu5Ac(a2-6)Gal(b1-4)GlcNAc(b1-2)Man(a1-6)[GlcNAc(b1-2)Man(a1-3)]Man(b1-4)GlcNAc(b1-4)GlcNAc
# How it was run: as §1
# [19] = target: Neu5Ac(a2-6)GalNAc(b1-4)GlcNAc
# How it was run: as §1
# [20] = target: Neu5Ac9Ac(a2-6)Gal(b1-4)GlcNAc
# How it was run: as §1
# [21] = target: Neu5Gc(a2-3)Gal(b1-3)[Fuc(a1-4)]GlcNAc
# How it was run: as §1
# Neu5Gc(a2-6)GalNAc = target: Neu5Gc(a2-6)GalNAc
# How it was run: as §1
binder,measurement,setting,value
B1,glycan array binding signal (z-score),[1],-0.198
same,glycan array binding signal (z-score),[2],-0.226
same,glycan array binding signal (z-score),Fuc(a1-4)GlcNAc,-0.173
same,glycan array binding signal (z-score),[3],-0.265
same,glycan array binding signal (z-score),[4],-0.181
same,glycan array binding signal (z-score),Gal(b1-4)Glc,-0.251
same,glycan array binding signal (z-score),[5],-0.189
same,glycan array binding signal (z-score),[6],-0.075
same,glycan array binding signal (z-score),[7],-0.027
same,glycan array binding signal (z-score),[8],1.21
same,glycan array binding signal (z-score),Gal3S(b1-4)Glc,-0.07
same,glycan array binding signal (z-score),Gal4S6S(b1-4)GlcNAc,0.276
same,glycan array binding signal (z-score),Gal6S(b1-4)Glc,-0.044
same,glycan array binding signal (z-score),Glc(b1-6)Glc,-0.134
same,glycan array binding signal (z-score),[9],-0.209
same,glycan array binding signal (z-score),GlcNAc(b1-3)Gal,-0.024
same,glycan array binding signal (z-score),GlcNAc(b1-3)GalNAc,-0.266
same,glycan array binding signal (z-score),[10],-0.261
same,glycan array binding signal (z-score),[11],-0.105
same,glycan array binding signal (z-score),[12],-0.209
same,glycan array binding signal (z-score),[13],-0.173
same,glycan array binding signal (z-score),[14],9.04
same,glycan array binding signal (z-score),[15],3.76
same,glycan array binding signal (z-score),[16],-0.122
same,glycan array binding signal (z-score),[17],3.07
same,glycan array binding signal (z-score),[18],-0.282
same,glycan array binding signal (z-score),[19],-0.117
same,glycan array binding signal (z-score),[20],-0.181
same,glycan array binding signal (z-score),[21],12.1
same,glycan array binding signal (z-score),Neu5Gc(a2-6)GalNAc,-0.239
